In publication PMC7819943, “Rice protein-binding microarrays: a tool to detect cis-acting elements near promoter regions in rice”:
Whole data set: some 35,000 sequences, median “fluorescence intensity (a.u.)” near 10,000, cut for the highest 2% near 52,000. Only a selection was taken, and the highest values are over-represented in it overall.

Biological target: T1, OsWOX13 (Oryza sativa, UniProt Q5QMM3 1-267)
T1 sequence: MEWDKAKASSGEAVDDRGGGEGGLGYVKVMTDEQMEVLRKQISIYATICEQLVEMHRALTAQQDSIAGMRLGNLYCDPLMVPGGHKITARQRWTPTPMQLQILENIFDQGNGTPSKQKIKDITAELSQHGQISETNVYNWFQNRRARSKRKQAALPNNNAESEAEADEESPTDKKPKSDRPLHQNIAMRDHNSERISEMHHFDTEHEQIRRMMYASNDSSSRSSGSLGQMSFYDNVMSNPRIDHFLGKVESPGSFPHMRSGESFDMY
Test: protein-binding microarray (RPBM); PBS, 2% BSA, 51.3 ng/ul salmon testes DNA, 50 uM zinc acetate, 200 nM TF, 25 C, 1 h; high values mean tight binding
Details: protein: recombinant; tags: N-terminal polyhistidine and DsRed monomer fusion (pET32a); label: CyDye5-dUTP incorporated in the synthesized complementary strand; 3' TTTTT single-stranded linker to array surface; dsDNA, one strand shown
How it was run: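 The binding signal is fluorescence intensity per feature, in arbitrary units, read on an Axon 4000B scanner. Polyhistidine- and DsRed-tagged transcription factors (N-terminal fusions) from E. coli BL21-CodonPlus were purified on Ni–NTA and applied at 200 nM for 1 h at 25 °C to a double-stranded, BSA-blocked custom Agilent array in buffer with 50 µM zinc acetate.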

Question: With “TATAATTATTAATAATTAATTAATTATATATTAATTATTTCGGAGTCACCTAGTGCAG” as the sequence, how does the binding signal read?
Answer: 26700 fluorescence intensity (a.u.)

Question: With “GTTGCTAAATTTTAGTTATTACTGTGCAGTTGCCAAATTTCGGAGTCACCTAGTGCAG” as the sequence, how does the binding signal read?
Answer: 4010 fluorescence intensity (a.u.)

Question: With “ATAATGGCATAATTTAAATTTTACAAAATACTTATGACACCGGAGTCACCTAGTGCAG” as the sequence, how does the binding signal read?
Answer: 12600 fluorescence intensity (a.u.)

Question: “TGCAATAAATTATAGATGACTGAACATTTACACTCTACAGCGGAGTCACCTAGTGCAG” was tested. Which binding signal did it give?
Answer: 15300 fluorescence intensity (a.u.)

Question: For “TCGAATTTGATCAGTAGCTTAATTATACTTTAGTACTACCCGGAGTCACCTAGTGCAG”, which binding signal is on record?
Answer: 10600 fluorescence intensity (a.u.)

Question: For “TCATAACTAATATTTAAATGGTATTTGAACATCCCATGGACGGAGTCACCTAGTGCAG”, which binding signal is on record?
Answer: 9720 fluorescence intensity (a.u.)

Question: With “CATGACAGCGTGCTTGGATCAACCGCTTTTGTCTTCTCCACGGAGTCACCTAGTGCAG” as the sequence, how does the binding signal read?
Answer: 3780 fluorescence intensity (a.u.)

Question: “ATACTGTCATCAATTGATTACTCTGACCGTCGATCACACACGGAGTCACCTAGTGCAG” was tested. Which binding signal did it give?
Answer: 34100 fluorescence intensity (a.u.)

Question: For “TATTAATTGATGCGATTTAAATTATCTTTGGTCTTGATGTCGGAGTCACCTAGTGCAG”, which binding signal is on record?
Answer: 50000 fluorescence intensity (a.u.)

Question: “TTGATTGAAATTGGAGATGATGTGACTGAAAAGTTGTGTGCGGAGTCACCTAGTGCAG” was tested. Which binding signal did it give?
Answer: 41800 fluorescence intensity (a.u.)

Question: “ATGCGATTGACTAATTAATTGACTGGGCTTTGGCATTGGGCGGAGTCACCTAGTGCAG” was tested. Which binding signal did it give?
Answer: 65500 fluorescence intensity (a.u.)

Question: Which binding signal does the source give for “ATCATAATTTGAAATTCAAATTCATACTGTTCAAACAAAGCGGAGTCACCTAGTGCAG” here?
Answer: 17600 fluorescence intensity (a.u.)

Question: Which binding signal does the source give for “AGTATAATTAGCATACTATGATATCGATATACACGTTATGCGGAGTCACCTAGTGCAG” here?
Answer: 31400 fluorescence intensity (a.u.)

Question: “CACATTGACCAAAATTTAATGTTTGTTTCCTACTAGTGTGCGGAGTCACCTAGTGCAG” was tested. Which binding signal did it give?
Answer: 4440 fluorescence intensity (a.u.)

Question: “TCCTAGGTGATCTGGGTGATTGTGAGTGAGTTTTGTTTCGCGGAGTCACCTAGTGCAG” was tested. Which binding signal did it give?
Answer: 4180 fluorescence intensity (a.u.)

Question: For “GGTATTACTGACTGGATTACCATGTGTGCGTCACATCGGACGGAGTCACCTAGTGCAG”, which binding signal is on record?
Answer: 6490 fluorescence intensity (a.u.)

Question: With “GATAACGTGGCCAAATTATATCAGACGTTCATGTTTAGATCGGAGTCACCTAGTGCAG” as the sequence, how does the binding signal read?
Answer: 5800 fluorescence intensity (a.u.)

Question: Which binding signal does the source give for “CTGTGAATTGATTCATCTCTCACACATGGTTCTCCACTATCGGAGTCACCTAGTGCAG” here?
Answer: 9680 fluorescence intensity (a.u.)

Question: How did the binding signal turn out when “AGTGACCTCAATTGATCATTCCCTCATCCTTTAGTCAAGCCGGAGTCACCTAGTGCAG” was run?
Answer: 3990 fluorescence intensity (a.u.)

Question: “CATGAATTGGAAGATTTGATGCACTGATACTCCATGAAGACGGAGTCACCTAGTGCAG” was tested. Which binding signal did it give?
Answer: 8060 fluorescence intensity (a.u.)

Question: For “TAAAATAAATCAAATTAATACAAGTGAGATATCTTAGTAACGGAGTCACCTAGTGCAG”, which binding signal is on record?
Answer: 6480 fluorescence intensity (a.u.)

Question: With “CCTCCTCATCATGGCTTAATTAATTAATACTCCTAGCTGCCGGAGTCACCTAGTGCAG” as the sequence, how does the binding signal read?
Answer: 29000 fluorescence intensity (a.u.)

Question: Which binding signal does the source give for “GCTAATTGCAATTTTGGCCGTCCATAAAGAGCTTGCGGCCCGGAGTCACCTAGTGCAG” here?
Answer: 52900 fluorescence intensity (a.u.)

Question: Which binding signal does the source give for “AATATTAGTATTAATTGATAAAAGTTCGTCACGCGAGTTACGGAGTCACCTAGTGCAG” here?
Answer: 18200 fluorescence intensity (a.u.)

Question: For “AATGATGGAGGATAATTTATATGCTAAATTATAAACTTGTCGGAGTCACCTAGTGCAG”, which binding signal is on record?
Answer: 57700 fluorescence intensity (a.u.)

Question: For “AACTTGCATACCAGTGGAATTCTTCAGGCTGGTCATGGAGCGGAGTCACCTAGTGCAG”, which binding signal is on record?
Answer: 65500 fluorescence intensity (a.u.)

Question: How did the binding signal turn out when “TTTAATTACTAATCAATTTCATACATTCATATAGTTTATTCGGAGTCACCTAGTGCAG” was run?
Answer: 55600 fluorescence intensity (a.u.)

Question: How did the binding signal turn out when “TTGACTGATTGCACGTCCAACCATAATTTCTTTTCGTCCACGGAGTCACCTAGTGCAG” was run?
Answer: 58600 fluorescence intensity (a.u.)

Question: How did the binding signal turn out when “AATCTCCTAATTATGTATTGCCCAAATCCATTTATTTTCCCGGAGTCACCTAGTGCAG” was run?
Answer: 7170 fluorescence intensity (a.u.)

Question: “AATTATTGATTTGATGAAACTAATTTAGTATTATAAAGAGCGGAGTCACCTAGTGCAG” was tested. Which binding signal did it give?
Answer: 51000 fluorescence intensity (a.u.)

Question: Which binding signal does the source give for “TACCCATCTTCCATTGACAGACAATTGGGCCCCACTCCGCCGGAGTCACCTAGTGCAG” here?
Answer: 7450 fluorescence intensity (a.u.)

Question: For “ATGATAACTGATTGCAATAAGGTTAGGATGTTGTCACACCCGGAGTCACCTAGTGCAG”, which binding signal is on record?
Answer: 52900 fluorescence intensity (a.u.)

Question: “CTAATTAGGTCCAGGACATTAAATGGGTTGATTACGTCACCGGAGTCACCTAGTGCAG” was tested. Which binding signal did it give?
Answer: 8450 fluorescence intensity (a.u.)

Question: How did the binding signal turn out when “TTTATACGAAAATCAATAATTATAGCAGATATCCACAAGGCGGAGTCACCTAGTGCAG” was run?
Answer: 5700 fluorescence intensity (a.u.)

Question: Which binding signal does the source give for “TAACTAATTAGTTAACTAATCGTCAATGTCACTAGCTTCTCGGAGTCACCTAGTGCAG” here?
Answer: 45100 fluorescence intensity (a.u.)

Question: “TAATCTGTGATGATGGATTCTCGTTAAGCATATGTTCTTTCGGAGTCACCTAGTGCAG” was tested. Which binding signal did it give?
Answer: 5830 fluorescence intensity (a.u.)

Question: With “TATTTTGCTTAAATGGCTGATTAGTCAAAGCATTTGGCCACGGAGTCACCTAGTGCAG” as the sequence, how does the binding signal read?
Answer: 4720 fluorescence intensity (a.u.)

Question: Which binding signal does the source give for “AAAATAGTTAATACTCAATTAATCATGAGCTAATGGCTCACGGAGTCACCTAGTGCAG” here?
Answer: 9240 fluorescence intensity (a.u.)

Question: Which binding signal does the source give for “AATTGCGTGATTGTGCTAATCAAAATGCAGAATTGGATATCGGAGTCACCTAGTGCAG” here?
Answer: 23000 fluorescence intensity (a.u.)

Question: How did the binding signal turn out when “GAATAGACCGAAATTAATTAAGGCAGTAATCACCCAGATGCGGAGTCACCTAGTGCAG” was run?
Answer: 16100 fluorescence intensity (a.u.)

Question: “TTGCAATTGCCAATTTCTTTATTATATTGTTGGTTTAACTCGGAGTCACCTAGTGCAG” was tested. Which binding signal did it give?
Answer: 16700 fluorescence intensity (a.u.)

Question: “ATGAAAGGAGTTGATTTGCACCGGTTTTCAAAGATGAAAACGGAGTCACCTAGTGCAG” was tested. Which binding signal did it give?
Answer: 3470 fluorescence intensity (a.u.)
